Among all 69,000 compounds or so, about 8,600 (12%) showed an effect of 50% or more. The sample holds strong results, similar compounds and a random draw of the others, so the mix is not that of the screen.
tested on: Plasmodium berghei; assay: Screen against P. berghei liver stage (PbLuc), transformed with Luciferase, at 10uM; format: functional, HepG2; conditions: tested at 10 uM

Structure (SMILES)	INHIBITION
Cc1ccccc1OC1CCN(C(=O)c2c[nH]c(=O)[nH]c2=O)CC1	60.4%
CCn1ncc2c1C(COC)N(C(=O)c1cccs1)CC2 (centres undefined)	51.2%
CNC(=O)CN1CCCC12CCN(C(=O)c1ccoc1)CC2	56.8%
CN(C)CCN1C[C@@H]2CN(C(=O)C3CCOC3)C[C@@H]2C1=O (some centres undefined)	12.7%
NC1CCC(Nc2nccc(CCC(F)(F)F)n2)CC1 (centres undefined)	75.6%
CC[C@@H](Cn1ncc2ccccc2c1=O)NC(=O)c1ccco1	34.1%
CC(=O)Nc1nc(C2CCN(C(=O)C3CCC3)CC2)cs1	36.7%
CC(=O)NCCNC(=O)Nc1cc(C(C)(C)C)sc1C#N	42.7%
COc1cccc(COCC(O)CN2CC(n3cccn3)C2)c1 (centres undefined)	52%
Cc1ccc(OC(C)CNC(=O)c2c[nH]nn2)cc1 (centres undefined)	0.0944%
O=C(Cc1ccccn1)N1CCN(C(=O)CC2CCCCC2)CC1	13.6%
Cc1cccnc1CN1CC[C@H](Oc2cccc(F)c2)[C@@](C)(O)C1	75.3%
Cc1ccccc1C1(C(=O)NCCN(C(C)C)C(C)C)CCOCC1	-52.66%
Cc1cccc(C(=O)N2CCC[C@]3(C[C@@H](OCC4CC4)CO3)C2)n1	52%
Cc1nc[nH]c1CN1CCC(C2CCN(CCc3ccccc3)C2)CC1 (centres undefined)	44.3%
Fc1ccc(C2(CNCC(F)F)CCOC2)cc1 (centres undefined)	22.5%
Cc1ncnc(N2CCCN(c3nc4ccccc4s3)CC2)c1C	89.6%
Cc1ccc(N2CCc3ncnc(N(C)C)c3CC2)nn1	8.6%
COCc1ncn2c1CN(S(=O)(=O)c1cccc(F)c1)CC2	-58.3%
NC(=O)C(CNC(=O)CCc1ccsc1)Cc1ccc(F)cc1 (centres undefined)	13.1%
Cc1ccc(F)cc1C(=O)N1CCOCC12CCCC2	69.1%
CC(C)[C@H]1CN(Cc2ccccn2)C[C@@H]1NS(=O)(=O)C1CC1	67.5%
CC(=O)NCC(=O)N1CCN(Cc2cccnc2)c2ncccc2C1	-14%
Cc1ncc2c(n1)C1(CCN(C(=O)C(C)C)CC1)OCC2	3.89%
Cc1ccc(C)c(CS(=O)(=O)CC(=O)NCCCOC(C)C)c1	-2.19%
CC(=O)N1CCC(c2nccnc2-c2ccc(F)c(F)c2)CC1	26.8%

Structure (SMILES)	INHIBITION
O=C(c1cccc(S(=O)(=O)NC[C@@H]2C[C@H](F)CN2)c1)N1CCCCC1	46.1%
O=C(NCCn1ccc(-c2ccccn2)n1)C1CC1	-30%
CC(=O)N1CCCC1c1cccc(NCc2ccccc2F)n1 (centres undefined)	64.1%
CN(C)c1cccc(CNC(=O)Nc2ccc3[nH]nnc3c2)n1	-4.13%
CC(=O)N1N=C(COc2ccc(C)cc2)OC1c1ccc(N(C)C)cc1 (centres undefined)	11.9%
Cc1ccc(CC(=O)NC2CCN(c3cccc(Cl)c3)C2)cn1 (centres undefined)	42.7%
CCC(C)NC(=O)c1nnn(-c2cccc3c2CCN(C)C3)c1C (centres undefined)	51.7%
COCCN1CCC2(CCN(Cc3ccc(OC)cc3)CC2)C1=O	38.3%
CC(C)N(C)Cc1cncc2c1CCN(CC1CC1)C2	44.8%
Cc1nsc(C(=O)NCCc2ccc(Cl)cc2)n1	20.9%
O=C(c1cc[nH]n1)N1CC[C@@H]2CN(Cc3ccncc3)S(=O)(=O)[C@@H]2CC1	26.5%
CCN(CC1CCOC1)C(=O)Cn1nnn(-c2cccs2)c1=O (centres undefined)	12.8%
CCS(=O)(=O)N1C[C@H]2CCC[C@@]2(COc2ccccn2)C1	-23.7%
CCc1noc(C(C)N(C)Cc2cc(Br)ccc2OC)n1 (centres undefined)	51.5%
Cc1cc(C(=O)N2CCN(Cc3ccsc3)CC2)c(C)n1C1CC1	-1.14%
COc1c(CNCCc2c[nH]c3cc(F)ccc23)c(C(C)C)nn1C	44.2%
COC(=O)Cn1c(=O)[nH]c2cn(-c3ccc(C)cc3)c(=O)n21	-1.04%
CCN(CC)CCCN1CCN(c2nc(C)cnc2C)CC1	71.1%
CO[C@@H]1CCN(Cc2c(C)noc2C)[C@@H]2CN(Cc3ccco3)C[C@@H]21	35.5%
CC(C)NC(=O)NC[C@H]1OC[C@@H](NCc2ccccc2F)[C@@H]1O	58.5%
Fc1ccc(CN2CCC3(CC2)CCN(Cc2nccs2)CC3)cc1	42.6%
CC(C)(C)c1ncc(CNCC2CCCN2c2cccnn2)s1 (centres undefined)	31.3%
CS(=O)(=O)c1cncnc1C1CCCN(C(=O)NCc2ccccc2)C1 (centres undefined)	-2.665%
CN(C)c1cccc(C2CCCN2Cc2nnnn2C2CC2)c1 (centres undefined)	26.6%
CNC(=O)[C@@H](c1ccccc1)N1CCC[C@H]1C(=O)NCc1ccccn1	34.6%
CN(Cc1csc(-c2cccs2)n1)C(=O)CN1CCOC1=O	55%

Structure (SMILES)	INHIBITION
CC1=N[C@@]2(CC[C@@H]3CN(Cc4ccccc4)C[C@@H]32)C(=O)N1CC1CC1	-13.4%
COc1cc(C)c(C(C)NC(=O)NCCCn2cncn2)cc1OC (centres undefined)	-19.4%
Cc1ccccc1-n1cc(C2=CCN(CCN3CCOCC3)CC2)cn1	19.4%
O=C(NCCO)C1CN(c2cncnc2)CCO1 (centres undefined)	3.91%
O=C1COC2(COCCN(c3ccccn3)C2)CN1c1cccc(F)c1 (centres undefined)	31.2%
Cc1ccc(C(=O)NCCCN(C(C)C)S(C)(=O)=O)c(=O)[nH]1	-8.97%
CCN(Cc1ccccc1)C(=O)CCN1C[C@@H](C(=O)O)[C@H](C2CC2)C1	5.78%
CNC(=O)[C@H]1C[C@H]2OCC[C@H]2N(Cc2ccc(F)cc2)C1	33%
CN1CCN(S(C)(=O)=O)c2ccc(F)cc21	21.8%
OCC1(O)CCCN(Cc2nnc(-c3ccccc3)o2)CC1 (centres undefined)	21.2%
Cc1ccc(N2C[C@@H]3CCCO[C@@H]3[C@H](N3CCCC3)C2)nn1	20.1%
c1ccc2oc(CCCN3CCCC3Cn3cncn3)nc2c1 (centres undefined)	30.8%
CC(SCC(=O)N(C)CC(=O)NC1CC1)c1cc(F)ccc1F (centres undefined)	49.3%
CS(=O)(=O)NC[C@H]1Cn2c(-c3ccc(Cl)cc3)cnc2CO1	5.58%
COc1cccc(CC(=O)NC(C)c2nc3cccnc3n2C(C)C)c1 (centres undefined)	-17.7%
O=C(NCCO)c1sc2ncccc2c1C1CNCCO1 (centres undefined)	9.98%
CC(C)(C)CC(=O)N1CCCC2(CC(C(=O)Nc3ccccc3)=NO2)C1 (centres undefined)	-32%
Cc1cc(C)c(CNC(=O)NCC(O)c2ccccc2)c(=O)[nH]1 (centres undefined)	15.5%
COc1ccc(CN2CCNC(=O)CC2)cc1SC(F)(F)F	25.3%
CCC(NC(=O)C1CCN(S(C)(=O)=O)CC1)c1ccc(C)cc1C (centres undefined)	88%
Cc1cc(N2CCC(c3n[nH]c4nccnc34)CC2)ncn1	58.1%
Cn1ccnc1CN1CCC2(CCC(=O)N2CCN2CCCC2)CC1	35.2%
Clc1snnc1CN1CCCC1Cn1cncn1 (centres undefined)	-11.4%
COc1cc(N2C[C@H]3CN(C(=O)c4cccnc4)C[C@H]3C2)ncn1	0.164%
CCCC(=O)NC1CCc2c(ccc(=O)n2Cc2csc(C)n2)C1 (centres undefined)	17.6%
COc1ccc(C(CNC(=O)c2c(C)noc2C)N(C)C)cc1 (centres undefined)	50.75%

Structure (SMILES)	INHIBITION
CC(NC(=O)Cc1ccccc1F)C(=O)N1CCS(=O)(=O)CC1 (centres undefined)	49.4%
Cc1cnc2c(S(=O)(=O)NC3CCS(=O)(=O)C3)cccc2c1 (centres undefined)	10%
Cc1cccc(OCC(=O)NS(=O)(=O)Cc2ccccc2)c1	22.9%
Cn1cc(C2COC3(CCN(C(=O)c4cccn4C)CC3)C2)cn1 (centres undefined)	36.9%
c1cncc(CN2CCCC3(COCCN(c4cnccn4)C3)C2)c1 (centres undefined)	12.7%
CN(Cc1ccccc1C(F)(F)F)C(C(N)=O)c1ccccc1 (centres undefined)	36.3%
O=C(N1CCCC1)N1CCC2(CC1)CN(c1cccnc1)C(=O)CO2	82.9%
c1cc(OCc2ccc3c(c2)OCO3)ccc1CNC1CC1	73.4%
COCC1CN(Cc2cc(C)on2)Cc2cnn(C)c21 (centres undefined)	-13.7%
CC(C)c1cc(NC(=O)CN2CCCC(Cn3cncn3)C2)on1 (centres undefined)	5.58%
Cn1cc(CN2CC[C@]3(C[C@H](Oc4ccccn4)CO3)C2)cn1	51.4%
CC(=O)NCCNc1nc(C2CCCC2)nc2c1cnn2C	5.23%
CNC(=O)CN1CC[C@H]2CN(C(=O)c3cccc(C)c3)C[C@H]2C1	8.52%
COc1ccc([C@@H]2CN(C(=O)c3cscn3)C[C@H]2C(=O)O)cc1	-9.32%
O=C(NCc1ccco1)[C@H]1COC[C@H]2CN(Cc3ccccn3)C[C@H]21	15.9%
CC(NC(=O)NCCCn1ccnc1)c1nncn1C (centres undefined)	-6.61%
COCC(=O)N1CCC2(CC1)CN(S(C)(=O)=O)Cc1ccccc1O2	14.94%
c1ccc(NCc2cn3c(n2)CN(Cc2cccnc2)CC3)nc1	38.7%
Cc1noc(CN2CC=C(c3cnn(C4CCS(=O)(=O)C4)c3)CC2)n1 (centres undefined)	1.98%
CC(C)CN1CCCn2nc(CNC(=O)CN3CCOC3=O)cc2C1	7.92%
Cc1cc(CC(=O)N2CCc3cc(Br)sc3C2)n[nH]1	-37.6%
O=C(CN1CCc2cncnc2C1)NC(c1ccccc1)C1CC1 (centres undefined)	24.4%
COCCn1c(=O)n(C)c(=O)c2ccc(C3CCC(CN)CC3)nc21 (centres undefined)	36.1%
Cn1nc2c(cc1=O)CN(Cc1coc(-c3ccc(F)cc3)n1)CC2	-0.113%
CC(=O)NCC(=O)N1CCn2cc(CN3CCN(C)CC3)nc2C1	43.5%
O=C(C1CNCCN1C(=O)CCOc1ccccc1)N1CCCC1 (centres undefined)	-27.5%

From ChEMBL document CHEMBL4513216, “Probing the Open Global Health Chemical Diversity Library for Multistage-Active Starting Points for Next-Generation Antimalarials” (ACS Infect Dis, 2020)
